Reference: ChEMBL document CHEMBL5308504, “Tm Shift (DSF) assay results for EUbOPEN Chemogenomics Library” (2023)
Where “and” joins values, the source holds several entries; their conditions need not be identical. Equal entries are not always repeated.

Assays:
[1] = biological target: Bromodomain-containing protein 4 (Homo sapiens) (UniProt O60885); conditions: Compound concentration 20.0 uM, Protein concentration 2.0 uM, Result type QC Liability
[2] = biological target: T1, Transcription intermediary factor 1-alpha (Homo sapiens) (UniProt O15164); conditions: Compound concentration 20.0 uM, Protein concentration 2.0 uM, Result type QC Liability
T1 sequence (whole entry): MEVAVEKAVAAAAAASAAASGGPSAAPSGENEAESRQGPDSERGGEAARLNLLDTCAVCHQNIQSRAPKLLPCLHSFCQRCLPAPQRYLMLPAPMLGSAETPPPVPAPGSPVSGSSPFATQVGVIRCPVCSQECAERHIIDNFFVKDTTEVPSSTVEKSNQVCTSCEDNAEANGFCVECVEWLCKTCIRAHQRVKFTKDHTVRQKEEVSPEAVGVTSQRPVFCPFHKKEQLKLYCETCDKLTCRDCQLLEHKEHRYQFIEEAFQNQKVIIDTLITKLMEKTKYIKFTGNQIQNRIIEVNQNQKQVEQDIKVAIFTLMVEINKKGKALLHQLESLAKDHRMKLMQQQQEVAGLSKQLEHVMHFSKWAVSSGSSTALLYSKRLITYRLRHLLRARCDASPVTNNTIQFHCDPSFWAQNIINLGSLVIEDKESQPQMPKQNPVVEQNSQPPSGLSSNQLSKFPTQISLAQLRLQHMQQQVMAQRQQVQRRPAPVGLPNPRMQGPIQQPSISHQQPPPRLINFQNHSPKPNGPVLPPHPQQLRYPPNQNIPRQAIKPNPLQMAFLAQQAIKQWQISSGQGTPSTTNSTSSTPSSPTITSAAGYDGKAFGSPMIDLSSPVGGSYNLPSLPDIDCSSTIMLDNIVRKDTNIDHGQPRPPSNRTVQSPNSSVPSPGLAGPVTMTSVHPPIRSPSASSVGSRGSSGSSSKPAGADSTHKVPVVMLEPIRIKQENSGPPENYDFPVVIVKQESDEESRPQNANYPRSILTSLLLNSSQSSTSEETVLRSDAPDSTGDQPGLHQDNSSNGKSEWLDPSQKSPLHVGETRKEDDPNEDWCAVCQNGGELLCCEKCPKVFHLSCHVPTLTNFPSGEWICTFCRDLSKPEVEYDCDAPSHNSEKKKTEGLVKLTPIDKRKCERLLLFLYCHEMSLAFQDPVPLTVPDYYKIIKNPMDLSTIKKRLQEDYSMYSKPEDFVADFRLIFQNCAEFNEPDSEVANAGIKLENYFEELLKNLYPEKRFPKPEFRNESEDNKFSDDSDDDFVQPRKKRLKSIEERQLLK

SMILES | ΔTm [1] | ΔTm [2]
CC1(C)Cc2nc(C3CCCC3)c([C@@H](F)c3ccc(C(F)(F)F)cc3)c(C3CCCCC3)c2[C@@H](O)C1 | 0.17 °C | 0.34 °C
CN[C@@H]1CC[C@@H](c2ccc(Cl)c(Cl)c2)c2ccccc21 | -1.03 °C | -3.59 °C
N#CN1CC[C@@H](C(=O)Nc2nc3c(s2)CN(C(=O)CN=[N+]=[N-])CC3)C1 | -1.95 °C | -0.82 °C
CCO[C@@H](Cc1ccc(OCCc2ccc(OS(C)(=O)=O)cc2)cc1)C(=O)O | -0.9 °C | -3.53 °C
CC[C@@H](CO)Nc1nc(Nc2cccc(NC(=O)C(C)(C)C)c2)ncc1F | -2.22 °C | 0.33 °C
Cc1ccc(NC(=O)c2ccc(CN3CC[C@H](N(C)C)C3)c(C(F)(F)F)c2)cc1Nc1nccc(-c2cncnc2)n1 | -1.21 °C | -0.69 °C
O=C(O)c1ccc2c(c1)nc(NCc1ccccc1)c1ncncc12 | -2.21 °C | 0.06 °C
CN(c1ccc(C(F)(F)F)cc1)S(=O)(=O)c1ccc(C(=O)Nc2nc(-c3ccccn3)cs2)cc1 | 6.63 °C | 18.6 °C
COc1ccccc1[C@@H]1CNCCC12CCN(C(=O)[C@](OC)(c1ccccc1)C(F)(F)F)CC2 | -0.33 °C | 0.2 °C
Cc1cc(SCc2sc(-c3ccc(C(F)(F)F)cc3)nc2C)ccc1OCC(=O)O | -3.91 °C | -2.79 °C
COc1cc(-c2cc([C@H](O)C3CC3)n3ncnc(N)c23)ccc1CO | 0.22 °C | 0.24 °C
O=C(Nc1ccnc(NC(=O)C2CC2)c1)c1c(Cl)cccc1Cl | -1.81 °C | -3.69 °C
CC#CCC(C)[C@H](O)/C=C/[C@@H]1[C@H]2C/C(=C/CCCC(=O)O)C[C@H]2C[C@H]1O (some centres undefined) | -2.19 °C | 0.19 °C
CC(C)NC(=O)[C@H]1CCC[C@H]1Nc1nc(Nc2ccc(CN(C)C)cc2)ncc1Br | -3.19 °C | -4.42 °C
N#Cc1c(SCc2csc(-c3ccc(Cl)cc3)n2)nc(N2CCCC2)c(C#N)c1-c1ccc(OCCO)cc1 | -0.25 °C | 0.42 °C
COc1cc(-c2cc3ncccc3c(O[C@H](C)[C@H]3CNC(=O)C3)n2)cc(OC)c1OC | -1.66 °C and 1.15 °C | 0.28 °C and -2.67 °C
C[C@H](NC(=O)c1cc(Cl)ccc1Oc1ccc(F)cc1)c1ccc(C(=O)O)cc1 | -0.23 °C | -0.34 °C
COc1cc2ncnc(N[C@H](C)c3ccccc3)c2cc1OC1CCN(S(C)(=O)=O)CC1 | -3.35 °C | -1.88 °C
CCOC(=O)N1CCC(CN(Cc2ccc(Cl)cc2)Cc2ccc([N+](=O)[O-])s2)C1 (centres undefined) | -2.61 °C | -4.19 °C
CC(C)(O)[C@H](F)CN1Cc2cc(NC(=O)c3cnn4cccnc34)c(N3CCOCC3)cc2C1=O | -0.35 °C | -2.63 °C
O=C(O)c1ccc(OCCCc2ccc(OCCCCOC3CCCCC3)cc2)c(C(=O)NC2CCCC(C(=O)O)C2)c1 (centres undefined) | 0.35 °C | 0.3 °C
CCc1ccc(N(CC(C)C)S(=O)(=O)c2ccc(OCC3CCOCC3)c(CO)c2)cc1 | -3.99 °C | -0.46 °C
Cc1cc(C)nc(Nc2ncc(C(=O)NCCc3c(C)[nH]c4ccccc34)cn2)c1 | -0.8 °C | -1.3 °C
CN(C)CCCNc1ccnc(Nc2cccc(Cl)c2)n1 | -2.63 °C | -4.21 °C

SMILES | ΔTm [1] | ΔTm [2]
CCc1cc2c(cc1N1CCC(N3CCOCC3)CC1)C(C)(C)c1[nH]c3cc(C#N)ccc3c1C2=O | -2.92 °C | -0.86 °C
CCn1ccc(Nc2ncc3c(n2)-c2c(nn(C)c2-c2ccc(-c4cnn(C)c4)cc2Cl)CC3)n1 | -1.73 °C | -2.64 °C
Cc1ccc2c(NS(=O)(=O)c3ccccc3Cl)cccc2c1Oc1ncccc1-c1ccnc(N[C@H]2CCCNC2)n1 | 0.99 °C | 1.37 °C
N=C(N)NCCC[C@H](NC(=O)CC1(CC(=O)N2CCN(C(c3ccccc3)c3ccccc3)CC2)CCCC1)C(=O)NCc1ccccc1 | -0.62 °C | -1.18 °C
CCc1c(-c2ccc3[nH]ncc3c2)cnc(N)c1-c1ccc(O)cc1 | -1.17 °C | -2.74 °C
CC(C(=O)Nc1cc(C#N)ccc1CCCC(=O)O)c1ccc(F)c2ccccc12 (centres undefined) | -0.24 °C | -1.35 °C
CCC(=O)N[C@@H]1CC[C@H](C(=O)N(C)c2ccc(-c3nc4ccccc4o3)cc2)C1 | -0.34 °C | 0.25 °C
CNC(=O)COc1cc2cc(Nc3nc(N4CCC(C(=O)N(C)C)CC4)ncc3Cl)cc(OC)c2n(C)c1=O | -1.01 °C | -0.08 °C
COc1ccc(N(C(=O)Nc2c(C)cccc2C)c2cc(Nc3ccc(N4CCN(C)CC4)cc3)ncn2)c(OC)c1 | 2.62 °C | 0.7 °C
CN[C@@H](C)C(=O)N[C@H]1CN(C(=O)CC(C)C)CC[C@H]2CC[C@@H](C(=O)NC(c3ccccc3)c3ccccc3)N2C1=O | -2.41 °C | -2.26 °C
CCCCC/C=C/C=C1/C(=O)C=C[C@@H]1C/C=C\CCCC(=O)O | -4.89 °C | -1.14 °C
CC/C(=C(\c1ccccc1)c1ccc(OCCN(C)C)cc1)c1ccccc1 | -4.1 °C | -5.01 °C
CC(C)(O)c1cn(-c2ccc(-c3cccc(S(C)(=O)=O)c3)cc2)c(C(C)(C)c2ccccc2Cl)n1 | -4.36 °C | -3.39 °C
CC1CCN(c2ccnc(NCc3cn(C)cn3)n2)CC1 | -1.06 °C | -0.77 °C
COc1ccc(CC[C@@H](OC(=O)[C@H]2CCCCN2C(=O)[C@@H](c2cc(OC)c(OC)c(OC)c2)C2CCCCC2)c2cccc(OCCN3CCOCC3)c2)cc1OC | -4.83 °C | -1.63 °C
Cc1csc(-c2nnc(Nc3ccc(Oc4ncccc4-c4ccnc(N)n4)cc3)c3ccccc23)c1 | 11.5 °C | -1.04 °C
COc1cc(N[C@@H]2CCCC[C@]2(O)C(F)(F)F)ccc1F | -2.92 °C | -2.59 °C
OC(c1ccc(-c2ccc(CN3CCN(Cc4ccncc4)CC3)cc2)c(F)c1)(C(F)(F)F)C(F)(F)F | -1.34 °C | -2.91 °C
CC[C@H](Nc1c(C#N)c(-c2ccc(-c3cccc(C)c3F)cc2)nc2cnccc12)C(=O)O | -2.07 °C | -1.52 °C
COc1cccc(Cn2cc(C(=O)Nc3ccc(C)c(S(=O)(=O)N4CCOCC4)c3)c(-c3ccc(C)cc3)n2)c1 | 1.27 °C | 4.1 °C
Cc1cc2c(-c3ccco3)cnc(N[C@H]3CCN(C)C[C@@H]3C(=O)NC3CCCCC3)c2[nH]c1=O | 3.29 °C | -2.71 °C
O=C(O)C[C@H]1CCn2c1c(Sc1ccc(Cl)cc1)c1ccc(F)cc12 | 0 °C | -1.67 °C
CC1CCN(C(=O)[C@H](CCn2cccc2C#N)NS(=O)(=O)c2cccc3[nH]ccc23)CC1 | 0.4 °C | 0.4 °C
